The list is not random: actives were taken first. Their share in the collection is about 2.4%.
rat GALR2 agon – agonists of rat galanin receptor 2 (GALR2). Galanin receptor type 2 (Rattus norvegicus), O08726. cell-based GALR2 agonist screen. activation, % at 10 µM. 0.5% of 16,000 active. AID 833, 2007; in the data active means activation above about 15%
Target sequence (O08726 whole entry, looked up): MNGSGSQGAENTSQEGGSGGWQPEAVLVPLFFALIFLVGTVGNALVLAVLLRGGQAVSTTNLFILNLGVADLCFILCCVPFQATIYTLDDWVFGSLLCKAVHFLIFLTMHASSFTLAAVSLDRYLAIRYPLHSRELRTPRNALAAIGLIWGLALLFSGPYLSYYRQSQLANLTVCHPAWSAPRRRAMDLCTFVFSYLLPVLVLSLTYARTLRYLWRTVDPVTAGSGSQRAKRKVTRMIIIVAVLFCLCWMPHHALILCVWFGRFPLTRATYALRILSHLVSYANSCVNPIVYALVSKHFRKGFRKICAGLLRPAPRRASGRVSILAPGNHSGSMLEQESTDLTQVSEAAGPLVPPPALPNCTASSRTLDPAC
TLR4 MyD88 blk – inhibitors of human TLR4-MyD88 binding; inhibition, % at 10 µM; AID 811, 2007; Cell-based TLR4-MyD88 binding inhibition assay; 0.06% of 16,000 active; in the data active means inhibition above about 45%
S1P1 ag – activates the human S1P1 receptor | S1P1 agonist cell-based reporter assay | activation, % at 4.5 µM | 1.5% of 16,000 active; in the data active means activation above about 80%
NOTCH ag – agonists of NOTCH signaling; NOTCH signaling luciferase reporter cells, luminescence; activation, % at 2.5 µM; 0.4% of 15,000 active; in the data active means activation above about 2.2%
Active calls of the source: *; . = no result shown.

SMILES	rat GALR2 agon	TLR4 MyD88 blk	S1P1 ag	NOTCH ag
Cc1ccc(S(=O)(=O)N/N=C/c2ccc3c(c2)OCO3)cc1	-2.9	7.5	-3.4	-0.5
CS(=O)(=NC(=O)c1cccnc1Oc1ccccc1)c1ccc(Cl)cc1 (stereo not drawn)	-5.1	4.9	5.4	0.0
CCn1nc(C)cc1-c1nnc(SCc2ccc(C(F)(F)F)cc2)o1	-6.6	0.1	96.9*	-0.1
CCc1ccc(-n2nnnc2/C=C/N2CCOCC2)cc1	-8.8	1.3	-7.9	-0.8
Clc1ccc(-c2nc(CN3CCOCC3)cs2)cc1	-11.0	1.9	102.2*	0.1
Cn1cc(C(=O)O/N=C(\N)c2ccc(C(C)(C)C)cc2)c(C(F)(F)F)n1	-5.6	-10.7	100.0*	0.0
O=[N+]([O-])c1ccc(C2OCCO2)s1	-4.1	3.4	4.8	-0.4
CC(=O)N/C(=C\C=C\c1ccccc1)C(=O)O	-1.3	-14.6	-11.2	0.4
FC(F)(F)Oc1ccc(NCn2nnc3ccccc32)cc1	-4.9	-10.4	-8.7	0.5
S=C(NCc1ccco1)Nc1ccc(C2=NCCO2)cc1	-1.5	-0.2	-13.1	-0.2
CCOC(=O)CNc1ccc(C(F)(F)F)cc1	61.1*	-4.8	5.2	0.2
CN(CCC#N)c1ccc(C=NCCCN=Cc2ccc(N(C)CCC#N)cc2)cc1	-1.4	5.2	101.3*	-0.4
O=C(CS(=O)(=O)Cc1cccc(C(F)(F)F)c1)NNC(=O)c1cccc(Cl)c1	-3.0	5.0	5.3	-0.3
CN(C)c1ccc(NC(=O)Nc2ccc(OCc3ccccc3)cc2)cc1	-7.1	-3.6	6.8	-0.2
Cc1cc(NC(=O)c2cc(-c3ccccc3)c(C(F)(F)F)s2)on1	-4.3	-6.7	-5.0	-0.2
Cc1ccc(C)c(CSc2nc(C3CCCCC3)c(C#N)c(=O)[nH]2)c1	-5.5	3.2	97.0*	0.0
CCOC(=O)c1c(NC(=O)c2ccc([N+](=O)[O-])o2)nc(SC)n1Cc1cccs1	-6.1	-5.4	86.8*	-1.2
Cc1ccc(NC(=O)Nc2ccc(OCc3ccccc3)cc2)cc1NS(C)(=O)=O	-5.6	-12.7	88.1*	.
O=C(Nc1ccc(N2CCOCC2)cc1Cl)C1CCN(C(=O)OCc2ccccc2)CC1	-8.4	3.1	101.5*	-0.2
O=S(=O)(Nc1cccc2cccnc12)c1cc(Cl)c(Cl)cc1Cl	-0.1	3.4	0.5	0.3
COc1ccc(NC(=S)NC(C)(C)C)c([N+](=O)[O-])c1	-1.1	16.9	89.8*	-0.9
Cc1oc(-c2ccccc2)cc1C(=O)N1CCN(c2ncc(C(F)(F)F)cc2Cl)CC1	-8.6	-9.0	-2.2	2.3*
CCOc1ccc2nc(NC(=O)c3ccc([N+](=O)[O-])o3)sc2c1	-6.0	6.6	-0.6	0.1
CCOC(=O)N1CCC(=NNc2ccc([N+](=O)[O-])cc2[N+](=O)[O-])CC1	-9.4	-21.7	18.0	0.3
CC(C)n1cc(-c2noc(-c3cccs3)n2)c(=O)n(Cc2ccccc2)c1=O	-6.2	-2.1	91.8*	-5.7
SMILES	rat GALR2 agon	TLR4 MyD88 blk	S1P1 ag	NOTCH ag
O=C(N/N=C/c1c(Cl)cccc1Cl)C(=O)Nc1ccc(F)cc1	-6.5	-0.5	4.4	0.3
Cc1nccc(-c2cccc(NN=C(C#N)C#N)c2)n1	-8.7	-2.6	104.4*	0.4
CC(=O)Nc1ccc(OC(F)(F)F)cc1Cl	-3.0	4.1	-8.1	-0.1
O=C(OC1OCCOC1OC(=O)c1ccc([N+](=O)[O-])cc1)c1ccc([N+](=O)[O-])cc1 (stereo not drawn)	-6.2	-0.5	-1.5	0.0
COC(=O)c1ccc([N+](=O)[O-])c(Oc2ccc(Cl)cc2Cl)c1	-9.2	-5.4	71.2	0.2
Clc1ccc(-n2nnc(/C=C/C=C/N3CCOCC3)n2)cc1	29.9*	-4.5	5.3	-0.8
O=[N+]([O-])c1cccnc1SCc1csc2ccc(Cl)cc12	-3.1	4.9	105.5*	-0.5
CN(C)/C=C(\C#N)C(=O)Nc1ccc(F)c(Cl)c1	-5.1	.	30.5	-0.7
C[n+]1cccc(-c2n[nH]c(-c3ccccc3)n2)c1	-6.9	8.0	110.0*	.
N#Cc1c(C(F)(F)F)c([N+](=O)[O-])c(-c2cccc([N+](=O)[O-])c2)[nH]c1=O	25.1*	-8.7	-2.5	-1.0
CC(C)(C)c1ccc(Oc2ccc(NC(=O)c3ccco3)cn2)cc1	-3.4	0.4	37.6	0.1
Cc1nc(C(F)(F)F)ccc1C(=O)N1CCN(c2nc3ccc(Cl)cc3s2)CC1	-11.2	-15.2	87.9*	0.0
COCCOc1cc2ncnc(N3CCC(C(=O)O)CC3)c2cc1OCCOC	-2.0	7.4	113.4*	-0.8
CS/C(Nc1ccccc1)=C(/C#N)C(=O)c1cc(-c2ccccc2)c(C(F)(F)F)s1	-2.3	-9.4	10.2	-0.3
CCOC(=O)Cc1c(C(=O)OCC)[nH]c(C)c1C(=O)OCc1ccccc1	-6.1	1.1	-9.9	5.8*
CC(C)(C)c1cc2nc(C(F)(F)F)cc(NNC(=O)Nc3ccc(OC(F)(F)F)cc3)n2n1	0.3	-6.5	82.0*	0.5
Cc1ccc(-c2csc3ncnc(NCc4ccco4)c23)cc1	-6.5	8.2	86.8*	-0.1
CC(=O)c1csc([N+](=O)[O-])c1	-5.3	-2.9	6.0	-0.3
COc1ccc(NC(=S)NC(=O)c2ccccc2)c([N+](=O)[O-])c1	-5.7	-3.8	1.6	-0.1
CCOC(=O)c1cnc2cc(-c3ccccc3)nn2c1C	-6.9	0.7	-5.0	0.1
Cc1ccc(CSc2nnc(-c3cnccn3)s2)cc1	-0.8	7.8	93.0*	-0.2
CC(C)(C)c1ccc(C(=O)c2ncc[nH]2)cc1	2.2	15.1	102.8*	-0.7
N#C/C(=C\c1cccnc1)C(N)=S	-4.5	0.4	5.5	-0.2
CC(Oc1ccc2oc3ccccc3c(=O)c2c1)C(=O)O (stereo not drawn)	-0.4	-2.1	-19.2	0.4
CCOC(=O)c1c(C)csc1NC(=O)c1cccs1	18.6*	1.9	-10.0	-0.9
SMILES	rat GALR2 agon	TLR4 MyD88 blk	S1P1 ag	NOTCH ag
CC(=O)Nc1cccc(OCCCNS(=O)(=O)c2ccc(Oc3cccc(Cl)c3C#N)cc2)c1	-5.7	-2.3	93.4*	-0.7
NC(=O)c1ccc(-c2ccc(Cl)cc2)s1	-5.2	1.0	11.2	0.3
CCOC(=O)c1nnc2c3c(-c4ccccc4)c(-c4ccccc4)nnc3nn2c1C	-7.2	-9.7	101.4*	-0.6
Cc1ccc(S(=O)(=O)NC(=O)Nc2ccccc2N2CCCCC2)cc1	-7.9	-4.5	-4.1	0.6
N#C/C(=C\c1c(Cl)cccc1Cl)C(=O)Nc1ccc(F)c(Cl)c1	20.2*	-5.4	30.6	-0.3
N#Cc1c(Cl)cccc1Oc1ccc(S(=O)(=O)NNc2c(Cl)cncc2Cl)cc1	-6.1	-5.9	108.3*	-0.4
Cc1nn(C(=O)c2ccccc2)c(C)c1Oc1ccc(Cl)cc1	-5.5	11.9	14.0	3.9*
N#C/C(=C\c1ccc(Cl)c(Cl)c1)c1ccc(NC(N)=O)cc1	135.4*	-196.2	-48.1	0.2
CS(=O)(=NS(=O)(=O)c1cccc2nonc12)c1ccccc1 (stereo not drawn)	-7.4	8.2	-17.3	.
O=C(NNC(=O)c1ccccc1[N+](=O)[O-])c1cc2c(s1)-c1ccccc1CC2	-8.7	-11.1	-5.9	2.4*
CS(=O)(=O)c1cccc(C(=O)O)c1	-6.5	1.7	-16.4	.
O=C(CSc1nnc(-c2cnccn2)s1)c1cccc(C(F)(F)F)c1	1.0	-4.4	2.5	-0.7
O=C(CCN1CCC(c2ccc(Cl)s2)=N1)c1ccc(Cl)s1	-6.9	3.4	11.1	3.4*

Screens: PubChem, The Scripps Research Institute Molecular Screening Center
